Source: PubChem BioAssay AID1063 (University of Pittsburgh Molecular Library Screening Center, 2008)
The whole screen tested about 200,000 compounds, of which about 18,000 (9%) were called active. The sample as a whole holds a higher share of actives than the screen did. Values without a mark were called inactive. Rule as the data show it: active = inhibition above about 50%; inactive = the rest.

Assay: Leishmania major promastigote growth inhibition, primary screen (AID 1063);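 also: promastigotes grown with compound for 44 hours at 28 °C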
Settings: Leishmania major promastigotes, resazurin fluorescence viability; at 10 µM; stronger effect = higher value

Structure (SMILES)	inhibition
CCn1cnc2scc(-c3ccc(C)c(C)c3)c2c1=O	-4.16%
COc1ccc(-n2nnnc2SCC(=O)Nc2ccccc2)cc1	-4.13%
CC(=O)NC1C(OCc2ccccc2)OC(COC(C)=O)C(OC(C)=O)C1OC(C)=O (stereo unspecified)	55.7% (active)
N#CCSc1nn(-c2ccc(F)cc2)c(=S)s1	-4.75%
Cc1nc(SCC(=O)Nc2cc(C)on2)c2c3c(sc2n1)CCCC3	1.37%
CCOC(=O)C1CCCN(C(=O)c2sc3nc(C)nc(N4CCOCC4)c3c2C)C1 (stereo unspecified)	-2.76%
COc1cc(/C=N/NC(=S)Nc2cccnc2)cc(OC)c1O	-1.76%
Cc1cccc(C(=O)NC(=S)N2CCN(c3ccc([N+](=O)[O-])cc3)CC2)c1	36.9%
CCCn1nc(C(=O)Nc2ccc3nc(C)sc3c2)c2ccccc2c1=O	80.4% (active)
Cc1nc(N2CCOCC2)sc1C(=O)NN	7.46%
Fc1ccccc1COc1ccccc1CNCc1ccncc1	98.5% (active)
O=C(Cc1ccc(F)cc1)N/N=C/c1ccc2c(c1)OCO2	-2.74%
O=C(COC(=O)c1cc2c(s1)CCCC2)NCc1ccccc1Cl	-8.28%
COC(=O)C1NN=C(C(=O)c2ccc(Br)cc2)C1c1cccc(Br)c1 (stereo unspecified)	24.8%
CC(C)N(C(=O)Cn1cc(SCC(=O)N2CCCC2)c2ccccc21)C(C)C	-0.03%
COc1cccc(NC(=O)CN2CCN(c3nc(-c4cccc(OC)c4)cs3)CC2)c1	9.93%
COc1cc(C(=S)N2CCOCC2)ccc1O	-5.63%
CC(=O)N1CCN(c2cccc(C)c2C)CC1	-2.3%
COc1ccc(CCNC(=O)CCCCn2c(=O)[nH]c3ccccc3c2=O)cc1OC	1.29%
CCC(=O)c1ccc(OCC(O)CN2C(=O)NC(C)(C)C2=O)cc1 (stereo unspecified)	-2.21%
C=CCn1c(SCc2c(C(=O)OC)sc(N)c2C(=O)OC)nnc1-c1ccc(Cl)cc1	50.9% (active)
O=C(CSC1=NCCS1)Nc1nc(-c2ccccc2)cs1	67.4% (active)
CCC1CCCCN1S(=O)(=O)Cc1ccccc1Cl (stereo unspecified)	3.99%
O=C(CN1CCOCC1)Nc1ccccc1	-4.08%
COc1ccc2c(c1OC)C(=O)OC2Nc1nc(-c2ccccc2)cs1 (stereo unspecified)	99.8% (active)
O=C(Nc1cccnc1)c1ccc(Cl)c([N+](=O)[O-])c1	1.22%
